AMA1 RON2 block: qHTS for Inhibitors of AMA1-RON; Towards Development of Antimalarial Drug Lead: Primary Screen; 360,000 compounds, 0.2% hits; AlphaScreen AMA1-biotinylated RON2 peptide binding; Potency, µM (titrated, usually from 58.2 µM), hits mostly inhibitors; Plasmodium falciparum AMA1 (3D7) - RON2 peptide interaction; further: nearly all actives have a fitted effect of over 45% in size
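AMA1 (3D7) with his tag at 25 nM final met compounds first, then biotinylated RON2 peptide at 25 nM; detection used donor plus acceptor beads, 10 µg/mL apiece, read by AlphaScreen after 30 min at room temperature.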
HCV inhibitor: qHTS Assay for Inhibitors of Hepatitis C Virus (HCV); 340,000 compounds, 3.4% hits; Huh7.5.1 HCVcc-Cre infection, luciferase reporter, 44 h; AID 651820, 2012; Potency, µM (titrated, usually from 41.8 µM), most hits filed as inhibitors
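A cell-based infection assay in which seeded cells (1,000 per well) receive test compound after 4 h, are inoculated with HCVcc-Cre at approximately 0.5 moi, and are incubated 44 h before luminescence detection.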
SARS PLpro yeast: qHTS of Yeast-based Assay for SARS-CoV PLP; S. cerevisiae expressing SARS-CoV PLpro, growth rescue; 330,000 compounds, 0.19% hits; Potency, µM (series often up to 32.9 µM), hits mostly activators; AID 485353, 2010; calls by dose curve; further: nearly all actives have a fitted effect of over 55% in size
NS1 inh: qHTS Assay for Inhibitors of Influenza NS1 Protein Function. 270,000 compounds, 0.4% hits. Potency, µM (top dose mostly 46.1 µM). AID 2326, 2010; calls by dose curve; further: actives are rising curves; nearly all actives have a fitted effect of over 50% in size
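Growth recovery, yeast-based: influenza A NS1 expressed in S. cerevisiae causes slow growth, and suppressors are detected by OD600. The parent strain without NS1 is used as positive control.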
Pf growth 96h: Primary qHTS for delayed death inhibitors of the malarial parasite plastid, 96 hour incubation | P. falciparum luciferase reporter growth, 96 h | Potency, µM (doses to about 28.7 µM), most hits filed as inhibitors | 320,000 compounds, 6.9% hits
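Delayed-death screen, second-generation endpoint: infected erythrocytes, 2% hematocrit, 0.05% parasitemia final; 96 hours at 37 C, 5% CO2; luciferase detection reagent; luminescence decrease equals reduced growth.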
Pf growth 48h: Primary qHTS for delayed death inhibitors of the malarial parasite plastid, 48 hour incubation; P. falciparum luciferase growth in erythrocytes, 48 h; Potency, µM (series often up to 28.7 µM), actives largely listed as inhibitors; 310,000 compounds, 5.9% hits; AID 504832, 2011
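Luminescence readout; reporter = integrated firefly luciferase in P. falciparum. RBC culture at 2% hematocrit, 0.1% parasitemia final, 37 C/5% CO2; decreased signal taken as growth inhibition.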
Each line names hits and unclear results; the compound was inactive in the other large screens. An excerpt weighted towards active compounds, which were near 12% of everything screened. Unless noted, the call rests on the fitted dose curve; in most records, active means well fitted curve in the direction sought with a large enough effect; inconclusive means small, poorly fitted or top-dose-only effect, or another doubt; inactive means no such curve, though single readings can be large; an effect the other way counts as inactive or inconclusive.

O=C(CN1CCCCCCC1)Nc1cccc(Cl)c1Cl	none
CCn1c(SCc2nc3ccccc3[nH]2)nnc1-c1cccs1	none
CCC(=O)N1CCN(c2ccc(NC(=O)COc3ccc(C)cc3C)cc2)CC1	HCV inhibitor inconclusive, Pf growth 48h inconclusive
CCN/N=C(\Cc1nc2ccccc2[nH]1)c1ccccc1	Pf growth 96h inconclusive, Pf growth 48h 10.4µM
Cc1cccc(/C=N/n2c(C)cc(C)c(C#N)c2=O)c1	Pf growth 96h inconclusive, Pf growth 48h 5.2µM
O=C(O)c1nc(-c2ccccc2)c(C(=O)NC2CC2)[nH]1	none (no result: HCV inhibitor, SARS PLpro yeast, NS1 inh, Pf growth 96h, Pf growth 48h)
COc1ccc(/C=C/C(=O)NC(=S)NNC(=O)c2cc(OC)c(OC)c(OC)c2)cc1	Pf growth 96h inconclusive, Pf growth 48h 15µM
NCCCC[C@H]1CN=C(N)N1CCC12CC3CC(CC(C3)C1)C2	Pf growth 96h 3.7µM, Pf growth 48h 9.28µM
CCOC(=O)c1c(C)[nH]c(C(C)=O)c1C	none
O=c1[nH]c2c(cnn2-c2ccc(Cl)cc2)c(=O)n1-c1cccc(Cl)c1	none
CN(C)c1nc(-c2ccccn2)nnc1-c1ccccc1	HCV inhibitor inconclusive, Pf growth 96h 2.1µM (no result: Pf growth 48h)
NS(=O)(=O)c1ccc(CCNC(=O)CSc2ccccc2)cc1	none
c1ccc(N2CCN(c3ncnc4scc(-c5cccs5)c34)CC2)cc1	HCV inhibitor 11µM, Pf growth 48h inconclusive
CCOC(=O)c1ccc(N2C(=O)CC(N3CCN(Cc4ccccc4)CC3)C2=O)cc1 (configuration not stated)	none (no result: Pf growth 96h)
CC(C)CCNC(=O)c1onc(CSc2ccccn2)c1C(=O)NCCC(C)C	none (no result: SARS PLpro yeast, NS1 inh, Pf growth 96h, Pf growth 48h)
CCN1CCN(CCCNC(=O)c2ccc3c(Cl)c4c(nc3c2)CCCC4)CC1	HCV inhibitor inconclusive, Pf growth 48h inconclusive
CC(=O)Nc1ccc(OCC(O)Cn2cnc3ccccc32)cc1 (configuration not stated)	Pf growth 96h 7.38µM
O=C1N/C(=N\N=C\c2cccs2)SC1Cc1cccc(Cl)c1 (configuration not stated)	HCV inhibitor inconclusive, NS1 inh inconclusive, Pf growth 48h 13.1µM
CCOc1cc2c(cc1OCC)-n1cccc1C(c1ccc(C(C)C)cc1)NC2 (configuration not stated)	AMA1 RON2 block inconclusive, HCV inhibitor inconclusive, Pf growth 96h inconclusive, Pf growth 48h 8.3µM
Cc1oc(-c2cccc(Cl)c2)nc1CN1CCC(C(=O)NCCCN2CC(C)CC(C)C2)CC1 (configuration not stated)	HCV inhibitor 1.12µM, Pf growth 48h 7.38µM
CC(C)(C)c1ccc2c(c1)OC(C(=O)N/N=C/c1ccc([N+](=O)[O-])o1)CO2 (configuration not stated)	HCV inhibitor inconclusive, Pf growth 96h 2.94µM, Pf growth 48h inconclusive
CCC(=O)N1CCc2cc(S(=O)(=O)NCCC(=O)N3CCN(c4cccc(C)c4)C(C)C3)ccc21 (configuration not stated)	HCV inhibitor 14µM
CCCCc1nnc(NC(=O)C2CC(=O)N(Cc3ccccc3)C2)s1 (configuration not stated)	SARS PLpro yeast inconclusive, Pf growth 96h 10µM, Pf growth 48h inconclusive
NNC(=O)c1ccc(NS(=O)(=O)c2ccc(Br)cc2)cc1	none (no result: AMA1 RON2 block, HCV inhibitor)
CCS(=O)(=O)N1CCN(c2ccc([N+](=O)[O-])c(NC(C)c3ccccc3)c2)CC1 (configuration not stated)	HCV inhibitor inconclusive, Pf growth 96h inconclusive, Pf growth 48h inconclusive
Cc1ccc(C(=O)NC(=S)NCc2cccnc2)cc1C	Pf growth 96h 9.3µM, Pf growth 48h inconclusive (no result: NS1 inh)
CC(C)(C)SC(=O)CC1NS(=O)(=O)OC2CCCCC12 (configuration not stated)	none
COc1ccc(OC)c(CCNC(=O)c2ccc(NC3=NC4CS(=O)(=O)CC4S3)cc2)c1 (configuration not stated)	HCV inhibitor inconclusive, NS1 inh inconclusive
CC(C)[C@H](NC(=O)N1c2ccccc2NC(=O)[C@@H]1C(C)C)C(=O)N[C@@H](C(=O)O)c1ccccc1	HCV inhibitor 0.35µM, Pf growth 48h inconclusive
CCOC(=O)C1=C(N)OC2=C(C(=O)CC(C)(C)C2)C1c1ccc(C)s1 (configuration not stated)	none (no result: NS1 inh)
CN(C(=O)CSCC(=O)Nc1ccc(Cl)cc1)C1CCCCC1	none (no result: NS1 inh, Pf growth 96h, Pf growth 48h)
CCOC(=O)C1CCCCN1S(=O)(=O)c1ccc2c(c1)CC(C)N2C(=O)C1CCC1 (configuration not stated)	HCV inhibitor inconclusive, Pf growth 48h inconclusive
CCc1ccc(Nc2n[n+](-c3ccccc3)c(-c3ccc(OCc4ccccc4)cc3)s2)cc1	HCV inhibitor inconclusive, Pf growth 96h 2.94µM, Pf growth 48h inconclusive
CC(C)c1cc(=O)n2[nH]c(N)nc2n1	Pf growth 48h inconclusive (no result: NS1 inh)
CCN(C(=O)COC(=O)/C(C#N)=C/c1ccc(OC)cc1)C1CCS(=O)(=O)C1 (configuration not stated)	none (no result: NS1 inh)
CC(C)=NOC(=O)c1c(C)noc1-c1snnc1C	Pf growth 96h 1.85µM, Pf growth 48h 1.65µM
Cc1noc(C)c1C(=O)OCC(=O)c1ccc[nH]1	none (no result: Pf growth 48h)
CCOC(=O)N1CCN(CC(=O)Nc2cc(OCC)ccc2OCC)CC1	Pf growth 48h inconclusive (no result: Pf growth 96h)
O=C(Nc1ccc(Nc2ccccc2)cc1)c1ccc(F)cc1	HCV inhibitor 10µM, Pf growth 48h inconclusive
Cc1ccc2ccccc2c1NC(=O)Cn1nnc(-c2cccnc2)n1	AMA1 RON2 block inconclusive, Pf growth 96h 0.657µM
Cc1ccc(-c2nc(CN3CCCCC3)cc(CN3CCCCC3)c2O)cc1	HCV inhibitor inconclusive, Pf growth 96h inconclusive, Pf growth 48h 0.828µM
O=C(Nc1ccc(S(=O)(=O)N2CCOCC2)cc1)c1ccc(F)cc1	Pf growth 96h inconclusive
CN(C)CCN(c1ccccn1)c1ccccn1	none (no result: AMA1 RON2 block, HCV inhibitor, SARS PLpro yeast, Pf growth 96h, Pf growth 48h)
Cc1cccc(C(=O)NC(C(=O)Nc2nc(-c3ccccn3)cs2)C(C)C)c1 (configuration not stated)	HCV inhibitor inconclusive, Pf growth 96h inconclusive, Pf growth 48h 15µM (no result: NS1 inh)
O=S(=O)(c1ccc2ccccc2c1)N1CCN(C(=S)Nc2ccccc2F)CC1	Pf growth 96h 3.3µM, Pf growth 48h 1.7µM
Cn1c(COc2ccccc2)nnc1SCc1nc2ccccc2[nH]1	SARS PLpro yeast inconclusive, Pf growth 96h 1.5µM
CC1CCN(C2CCN(S(=O)(=O)c3ccc(C(F)(F)F)cc3)CC2)CC1	none
CCC1Oc2ccc(C)cc2N(CC(=O)N(Cc2cccnc2)Cc2cccc(F)c2)C1=O (configuration not stated)	Pf growth 48h 12µM
O=C(Nc1nccs1)c1ccccc1Br	Pf growth 96h inconclusive
NCCCC(O)(P(=O)(O)O)P(=O)(O)O	none (no result: AMA1 RON2 block, HCV inhibitor, SARS PLpro yeast, NS1 inh)
CCN1C(=O)[C@H]2[C@@H](c3ccc(-c4ccc(F)cc4)cc3)N3CCCC[C@@]3(C(=O)OC)[C@H]2C1=O	HCV inhibitor inconclusive, Pf growth 96h 13.1µM, Pf growth 48h 9.28µM (no result: NS1 inh)
Cc1cc(Cl)ccc1NNC(=O)c1cccs1	AMA1 RON2 block 20µM, HCV inhibitor inconclusive
O=C(COc1ccc(Br)cc1CO)Nc1ccccc1	HCV inhibitor 16µM
